Consider 14 molecules from paper PMC5540273 (PLoS ONE, 2017).

pKd: −log10 of the molar value.

One experiment relates to T1, VPS34.
T1 construct: gene PIK3C3

For a further experiment, the system named is AAK1. The settings on record: concentration: 1 μM, replicates: in singlicate; n = 1.
The next experiment deals with ABL1-nonphosphorylated. The settings on record: concentration: 1 μM, replicates: in singlicate; n = 1.
In another experiment the test system is ABL1-phosphorylated. Conditions: concentration: 1 μM, replicates: in singlicate; n = 1.
Another experiment relates to ABL2. The settings on record: concentration: 1 μM, replicates: in singlicate; n = 1.
In another experiment the test system is ACVR1B. Conditions: concentration: 1 μM, replicates: in singlicate; n = 1.
For a further experiment, the system named is ACVR1. The settings on record: concentration: 1 μM, replicates: in singlicate; n = 1.
In the next experiment the test system is ACVR2A. Conditions: concentration: 1 μM, replicates: in singlicate; n = 1.
Another experiment has as its system ACVR2B. Conditions: concentration: 1 μM, replicates: in singlicate; n = 1.
A further experiment deals with ACVRL1. The settings on record: concentration: 1 μM, replicates: in singlicate; n = 1.
A further experiment relates to T2, ADCK3.
T2 construct: gene CABC1
The settings on record: concentration: 1 μM, replicates: in singlicate; n = 1.

For another experiment, the system named is ADCK4. The settings on record: concentration: 1 μM, replicates: in singlicate; n = 1.
The test system of the next experiment is AKT1. The settings on record: concentration: 1 μM, replicates: in singlicate; n = 1.
In another experiment the test system is AKT2. Conditions: concentration: 1 μM, replicates: in singlicate; n = 1.
The subject of another experiment is T3, p38-alpha.
T3 construct: gene MAPK14

Another experiment relates to T4, p38-beta.
T4 construct: gene MAPK11
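For %Inh in this document: KINOMEscan kinase panel screen.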
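For pKd in this document: kd values determined as follow-up on hits from a single-replicate KINOMEscan panel screen.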

In the experiment with VPS34, `O=c1cc(N2CCOCC2)nc2n(Cc3cccc(Cl)c3)ccn12` [GSK2296823] showed a pKd of 7.46. Also, the “%Inh” value is 0% in the experiment on AAK1; 0% in the experiment with ABL1-nonphosphorylated; 7% in the experiment on ABL1-phosphorylated; 12% with ABL2; 0% in the experiment with ACVR1B; 0% in the experiment on ACVR1. The “%Inh” value came out at 0% in the experiment on ACVR2A; 0% in the experiment on ACVR2B; 0% with ACVRL1; 24% in the experiment on ADCK3; 0% in the experiment with ADCK4; 0% with AKT1. For the same molecule, in the experiment with AKT2, the “%Inh” value came out at 3%.
Consider `Nc1nc(-c2ccc3c(N)n[nH]c3c2)cc(N2CCCCC2)n1` [GSK2228768], for which the “%Inh” value was 53% in the experiment on AAK1; 0% with ABL1-nonphosphorylated; 0% with ABL1-phosphorylated; 12% in the experiment on ABL2; 0% in the experiment with ACVR1B; 0% in the experiment with ACVR1. In addition, the “%Inh” value came out at 0% in the experiment with ACVR2A; 0% in the experiment on ACVR2B; 0% in the experiment on ACVRL1; 0% with ADCK3; 6% in the experiment on ADCK4; 0% with AKT1. Moreover, in the experiment on AKT2, the “%Inh” value is 0%.
On to `Cl.Fc1ccccc1COc1ccc(Nc2ncnc3ccc(-c4nnc(C(F)(F)F)o4)cc23)cc1Cl` [GW424170], for which the “%Inh” value in the experiment with AAK1, in the experiment on ABL1-nonphosphorylated, with ABL1-phosphorylated, in the experiment with ABL2, in the experiment on ACVR1B and in the experiment on ACVR1 was 0% each time. The “%Inh” value turned out to be 0% in the experiment with ACVR2A; 0% in the experiment with ACVR2B; 0% in the experiment on ACVRL1; 0% with ADCK3; 22% in the experiment on ADCK4; 0% in the experiment on AKT1. The “%Inh” value in the experiment on AKT2 is recorded as 0%.
Consider `COc1cc2c(Nc3cccc(NC(=O)c4ccccc4)c3)ncnc2cc1OCCCN1CCOCC1` [GSK223810], for which the pKd with p38-alpha was 6.36; with p38-beta it was 7.00. Further, the “%Inh” value with AAK1 came to 45%; in the experiment on ABL1-nonphosphorylated, 41%; with ABL1-phosphorylated, 0%; in the experiment with ABL2, 21%; with ACVR1B it was 7%; in the experiment with ACVR1, 5%. Besides, the “%Inh” value in the experiment on ACVR2A came to 0%; with ACVR2B it was 0%; in the experiment on ACVRL1, 0%; with ADCK3, 30%; in the experiment with ADCK4, 12%; in the experiment with AKT1, 0%. For the same molecule, in the experiment with AKT2, the “%Inh” value worked out at 19%.
As for `O=C(Nc1ccccc1F)NC1CCN(c2ccnc(Nc3ccc(F)cc3)n2)C1` (centres unmarked) [GSK1379722], the “%Inh” value amounted to 0% in the experiment with AAK1; 0% in the experiment on ABL1-nonphosphorylated; 0% in the experiment on ABL1-phosphorylated; 9% in the experiment with ABL2; 0% with ACVR1B; 25% in the experiment on ACVR1. Also, the “%Inh” value with ACVR2A was 0%; in the experiment with ACVR2B it was 0%; with ACVRL1 it was 0%; in the experiment on ADCK3, 20%; with ADCK4, 40%; in the experiment on AKT1, 0%. In the experiment on AKT2, the “%Inh” value is listed as 13%.
For the molecule `O=C(Nc1ccccc1)Nc1ccc(Oc2ccc3nccn3n2)cc1`, the “%Inh” value in the experiment on AAK1 worked out at 0%; in the experiment on ABL1-nonphosphorylated it was 66%; in the experiment on ABL1-phosphorylated it was 18%; in the experiment on ABL2 it was 27%; with ACVR1B, 0%; in the experiment on ACVR1, 5%. In addition, the “%Inh” value in the experiment with ACVR2A worked out at 24%; in the experiment with ACVR2B, 9%; with ACVRL1, 0%; in the experiment with ADCK3 it was 15%; in the experiment on ADCK4, 1%; with AKT1, 13%. Besides, the “%Inh” value with AKT2 is given as 0%.
Consider `Fc1cccc(COc2ccc(Nc3ncnc4sc(-c5ccc[nH]5)cc34)cc2Cl)c1` [GW707818], for which the “%Inh” value with AAK1 is listed as 0%; with ABL1-nonphosphorylated it was 0%; with ABL1-phosphorylated, 0%; with ABL2 it was 0%; with ACVR1B, 2%; in the experiment with ACVR1, 9%. Besides, the “%Inh” value with ACVR2A came to 5%; with ACVR2B, 16%; with ACVRL1, 4%; in the experiment with ADCK3, 1%; in the experiment on ADCK4 it was 24%; with AKT1, 0%. Further, in the experiment with AKT2, the “%Inh” value turned out to be 7%.
As for `Cc1cccc(-c2nc(Nc3ccc4[nH]nnc4c3)c3ccccc3n2)n1` [GW867587], the “%Inh” value amounted to 0% with AAK1; 78% in the experiment on ABL1-nonphosphorylated; 47% in the experiment with ABL1-phosphorylated; 0% in the experiment on ABL2; 0% in the experiment with ACVR1B; 0% in the experiment on ACVR1. Besides, the “%Inh” value in the experiment with ACVR2A is recorded as 0%; in the experiment on ACVR2B it was 0%; in the experiment with ACVRL1, 0%; in the experiment with ADCK3 it was 0%; with ADCK4 it was 8%; in the experiment with AKT1, 5%. Besides, the “%Inh” value in the experiment on AKT2 was 0%.
Regarding `CNc1nccc(-c2c(-c3ccc(F)cc3)ncn2CCCN2CCOCC2)n1` [SB-222516], the “%Inh” value is 0% with AAK1; 23% in the experiment with ABL1-nonphosphorylated; 0% in the experiment with ABL1-phosphorylated; 12% in the experiment on ABL2; 19% in the experiment with ACVR1B; 8% in the experiment with ACVR1. Moreover, the “%Inh” value with ACVR2A was determined as 4%; in the experiment on ACVR2B it was 4%; in the experiment on ACVRL1, 15%; in the experiment on ADCK3, 1%; in the experiment with ADCK4, 0%; in the experiment on AKT1, 18%. Further, the “%Inh” value in the experiment on AKT2 worked out at 0%.
Consider `Nc1n[nH]c2nnc(-c3ccccc3)cc12` [SB-517389], for which the “%Inh” value with AAK1 came out at 16%; in the experiment on ABL1-nonphosphorylated, 11%; in the experiment on ABL1-phosphorylated, 5%; in the experiment with ABL2, 13%; in the experiment on ACVR1B, 0%; in the experiment on ACVR1 it was 16%. The “%Inh” value was 0% with ACVR2A; 4% in the experiment with ACVR2B; 0% with ACVRL1; 6% in the experiment with ADCK3; 16% in the experiment on ADCK4; 0% with AKT1. In the experiment on AKT2, the “%Inh” value is 13%.
`CC(C)N1CCC(n2cnc(-c3ccc(F)cc3)c2-c2ccnc(N)n2)CC1` [SB-223132] gave a pKd in the experiment with p38-alpha of 6.80. For the same molecule, the “%Inh” value in the experiment on AAK1 amounted to 9%; in the experiment with ABL1-nonphosphorylated, 50%; with ABL1-phosphorylated, 19%; with ABL2 it was 0%; in the experiment with ACVR1B it was 0%; in the experiment with ACVR1, 0%. For the same molecule, the “%Inh” value in the experiment with ACVR2A is recorded as 22%; with ACVR2B, 25%; in the experiment with ACVRL1, 0%; with ADCK3, 31%; in the experiment with ADCK4, 0%; in the experiment on AKT1, 3%. The “%Inh” value in the experiment with AKT2 was 0%.
Molecule `CSc1nn2c(=O)cc(N3CCOCC3)nc2n1Cc1cccc(Cl)c1Cl` [GSK2347225] gave a pKd in the experiment with VPS34 of 9.14. For the same molecule, the “%Inh” value in the experiment on AAK1 is reported as 7%; in the experiment with ABL1-nonphosphorylated, 0%; with ABL1-phosphorylated, 0%; in the experiment with ABL2, 14%; in the experiment with ACVR1B it was 0%; in the experiment on ACVR1, 18%. Further, the “%Inh” value in the experiment with ACVR2A was determined as 0%; in the experiment with ACVR2B, 12%; in the experiment with ACVRL1 it was 0%; in the experiment with ADCK3 it was 18%; in the experiment on ADCK4, 28%; in the experiment with AKT1, 0%. In the experiment on AKT2, the “%Inh” value is given as 9%.
In the experiment with p38-alpha, `NC(=O)c1sc(-n2cnc3ccccc32)cc1OCc1ccccc1F` [GSK1024306] had a pKd of 6.55. In addition, the “%Inh” value with AAK1 is given as 45%; with ABL1-nonphosphorylated, 0%; in the experiment on ABL1-phosphorylated it was 0%; in the experiment on ABL2 it was 8%; with ACVR1B it was 0%; in the experiment on ACVR1, 0%. The “%Inh” value in the experiment with ACVR2A worked out at 0%; in the experiment on ACVR2B, 2%; with ACVRL1 it was 0%; in the experiment with ADCK3 it was 5%; in the experiment on ADCK4 it was 7%; in the experiment on AKT1 it was 0%. In the experiment with AKT2, the “%Inh” value is 0%.
As to `Nc1nccc2scc(-c3ccc4c(c3)CCN4C(=O)Cc3cc(F)ccc3F)c12` [GSK2587663], the “%Inh” value in the experiment with AAK1 came to 0%; with ABL1-nonphosphorylated, 0%; in the experiment with ABL1-phosphorylated it was 0%; with ABL2, 18%; with ACVR1B, 0%; with ACVR1, 0%. Besides, the “%Inh” value was found to be 0% in the experiment with ACVR2A; 0% with ACVR2B; 0% with ACVRL1; 24% in the experiment with ADCK3; 35% in the experiment with ADCK4; 0% with AKT1. The “%Inh” value in the experiment with AKT2 is 17%.

By pKd is commonly meant the negative decadic logarithm of the Kd, by convention in mol/L. A low value points to a high Kd.
